# Laboratory results published in article PMC5700166.
# Assays:
# [1] = target: T1, GST-Nv-NF-kB (Ser allele) (Nematostella vectensis, UniProt A7UNT2 2-411); experiment: protein-binding microarray (PBM); PBM: ~300 nM protein, 6 mM HEPES pH 7.8, 80 mM KCl, 0.5 mM EDTA, 0.5 mM EGTA, 6% glycerol, 35 ng/ul poly-dIdC, 1% milk, 1 h, room temperature; Ap Aiptasia and Nv Nematostella (sea anemones) / Co Capsaspora / Aq Amphimedon (sponge) / Dm Drosophila / Hu human; RHD is the Rel homology domain; high values mean tight binding; details: dsDNA, one strand shown
# T1 sequence: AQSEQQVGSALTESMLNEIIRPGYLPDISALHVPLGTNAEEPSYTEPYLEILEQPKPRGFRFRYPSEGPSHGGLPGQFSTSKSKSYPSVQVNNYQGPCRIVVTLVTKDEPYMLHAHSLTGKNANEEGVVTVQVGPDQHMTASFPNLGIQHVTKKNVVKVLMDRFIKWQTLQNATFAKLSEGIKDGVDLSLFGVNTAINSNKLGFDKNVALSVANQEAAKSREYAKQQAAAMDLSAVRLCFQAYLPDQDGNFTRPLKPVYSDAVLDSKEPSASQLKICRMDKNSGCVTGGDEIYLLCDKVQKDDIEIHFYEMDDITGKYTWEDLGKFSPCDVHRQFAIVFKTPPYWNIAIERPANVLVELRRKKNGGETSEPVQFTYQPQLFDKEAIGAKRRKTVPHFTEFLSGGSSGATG
# GST-Hu-p50 = GST-Hu-p50 (Homo sapiens, UniProt P19838 7-356); experiment: as above; details: dsDNA, one strand shown
# Chain of GST-Hu-p50 (P19838 7-356): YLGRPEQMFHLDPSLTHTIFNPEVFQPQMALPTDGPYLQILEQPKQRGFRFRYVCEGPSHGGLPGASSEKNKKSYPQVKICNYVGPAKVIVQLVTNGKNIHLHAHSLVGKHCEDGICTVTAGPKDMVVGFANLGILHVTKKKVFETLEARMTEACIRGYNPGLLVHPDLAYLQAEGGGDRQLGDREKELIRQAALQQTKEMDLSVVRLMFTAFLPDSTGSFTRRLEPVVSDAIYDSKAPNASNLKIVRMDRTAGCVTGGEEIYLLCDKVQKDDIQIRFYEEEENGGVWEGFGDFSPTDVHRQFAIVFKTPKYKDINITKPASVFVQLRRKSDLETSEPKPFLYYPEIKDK
Sequence,binding signal [1] [z-score],binding signal (GST-Hu-p50) [z-score]
CCGATTAACATCAGGGGTTCACCTGATGTTAATCGGGTCTTGATTCGCTTGACGCTGCTG,3.04,3.78
CCGATTAACATCACGGATTTCCCTGATGTTAATCGGGTCTTGATTCGCTTGACGCTGCTG,5.46,3.76
CCGATTAACATCAGGACTACCCCTGATGTTAATCGGGTCTTGATTCGCTTGACGCTGCTG,1.61,3.02
CCGATTAACATCAGGAGAACCCCTGATGTTAATCGGGTCTTGATTCGCTTGACGCTGCTG,1.24,3.68
CCGATTAACATCAGGGGACGCACTGATGTTAATCGGGTCTTGATTCGCTTGACGCTGCTG,4.02,4.28
CCGATTAACATCACTAAAATCCCTGATGTTAATCGGGTCTTGATTCGCTTGACGCTGCTG,3.42,3.2
CCGATTAACATCACGGAAGTCCCTGATGTTAATCGGGTCTTGATTCGCTTGACGCTGCTG,5.32,4.43
CCGATTAACATCACGTTATTCCCTGATGTTAATCGGGTCTTGATTCGCTTGACGCTGCTG,3.53,1.05
CCGATTAACATCATAAGCGGGGATGATGTTAATCGGGTCTTGATTCGCTTGACGCTGCTG,3.83,3.66
CCGATTAACATCAGTCCCTAAGCTGATGTTAATCGGGTCTTGATTCGCTTGACGCTGCTG,1.05,2.51
CCGATTAACATCAATTTCCCGCCTGATGTTAATCGGGTCTTGATTCGCTTGACGCTGCTG,4.4,2.33
CCGATTAACATCAGGAATTACCATGATGTTAATCGGGTCTTGATTCGCTTGACGCTGCTG,2.03,2.05
